This assay has as its system PRMT1 (protein arginine N-methyltransferase 1). Briefly: small molecules binding arginine methyltransferase PRMT1 – biochemical, small-molecule microarray, 635 nm fluorescence, primary screen (AID 1088). The settings on record: higher = more signal.
`COC(=O)[C@@]1(Cc2ccc(F)cc2)[C@H]2c3cc(C(=O)N4CCCC4)n(CCc4c[nH]c5ccc(OC)cc45)c3C[C@H]2CN1C(=O)c1ccccc1` yielded a composite z-score of -0.508. With `COCCOC(=O)N1C(=O)[C@@]2(c3cc(C#CC4(O)CCCCCC4)ccc31)[C@H](C(=O)N1CCCCCCC1)[C@H]1C(=O)O[C@H](c3ccccc3)[C@H](c3ccccc3)N1[C@@H]2c1ccc(OCCO)cc1` the figure was 1.53; with `COC(=O)Cn1c(C(=O)N2CCCC2)cc2c1C[C@H]1CN(C(=O)c3ccccc3)[C@@](Cc3ccc(F)cc3)(C(=O)OC)[C@@H]21`, -0.533. As for `NC(=O)N1C(=O)C2C(C1=O)C1C=C(c3ccc(CO)cc3)C2C(C2CC2)N1Cc1sc2ccccc2c1Cl` (stereo unspecified), the figure is 1.54; as for `CC=CC(O)C1C=CC2C(=O)N(C)C(=O)C2N1Nc1ccc([N+](=O)[O-])cc1[N+](=O)[O-]` (stereo unspecified), 0.0758.

The compound `CN(C)CCCNC(=O)[C@@]1(c2ccc([N+](=O)[O-])cc2)CC(=O)N(CC23CC4CC(CC(C4)C2)C3)[C@@H]1c1ccc(CO)cc1` had a composite z-score of 1.53.

For `C=CC1c2cc(O)c(OC)cc2CCN1Cc1sc2ccccc2c1Cl` (stereo unspecified), the composite z-score worked out at 0.756.

`CC(C)C(=C=CC[C@@H](O)c1ccccc1OCCO)C[C@@H](O)COCc1ccccc1` came in with a composite z-score of 1.29.

`C=CCN1C(=O)[C@]2(CC=C)N=C(c3ccc(OCCCO)cc3)O[C@@H]2c2ccccc21` yielded a composite z-score of 1.45. With `Cc1ccc(S[C@]2(C(=O)NCc3ccccc3)CC(=O)N(C(C)C)[C@@H]2c2ccc(CO)cc2I)cc1` the figure was 0.448; with `CO[C@H]1O[C@H](CO)[C@@H](OC(=O)Nc2ccc(C(F)(F)F)cc2)[C@H](OC(=O)Nc2ccc3c(c2)OCO3)[C@H]1OC(=O)Nc1ccc2c(c1)OCO2`, 1.54. With `CN1C2C=C(CCCO)C(C3C(=O)N(C(N)=O)C(=O)C32)C1c1cccs1` (stereo unspecified) the figure was 0.613. As for `COC(=O)C(CC#Cc1ccc2c(c1)[C@]1(C(=O)N2)[C@H](C(=O)O)[C@H]2C(=O)O[C@H](c3ccccc3)[C@H](c3ccccc3)N2[C@@H]1c1ccccc1OCCO)C(=O)OC`, the figure is 1.54; as for `CC(C)CCC[C@@H](C)[C@H]1CC[C@@]2(C)C3=C(CC[C@]12C)[C@@]1(C)CC[C@H](OC(=O)c2ccc(Br)cc2)C(C)(C)C1CC3` (stereo partly specified), 0.739. For the compound `Cc1ccc(S[C@]2(C(=O)NCCN3CCOCC3)CC(=O)N(Cc3ccccc3C(F)(F)F)[C@@H]2c2ccc(CO)cc2I)cc1`, the composite z-score turned out to be 0.783. As to `CCCCN1CC=CC23O[C@@H]4C=CCOC(=O)[C@@H]4[C@H]2C(=O)N(CCCO)[C@@H]3C1=O` (stereo partly specified), the composite z-score turned out to be 0.412. As for `C=C[C@@H](C)[C@H](OC(=O)Nc1ccc(SC)cc1)c1ccc(OCCO)cc1`, the figure is -0.0446; as for `O=c1cccc(-c2cccc(Cl)c2)o1`, 0.0485; as for `Cc1ccc(S[C@]2(C(=O)NCC(F)(F)F)CC(=O)N(Cc3ccccc3)[C@@H]2c2ccc(CO)cc2)cc1`, 0.293.

As for `COc1ccc([Si](C)(C)[C@H]2[C@H](CC(=O)N3Cc4ccccc4C[C@H]3CO)O[C@@]3(C(=O)N(Cc4cccc(N5CCCCC5=O)c4)c4ccccc43)[C@@H]2C)cc1`, the composite z-score turned out to be 1.29. With `O=C1OCC=C[C@H]2OC34C=CCN(Cn5nnc6ccccc65)C(=O)[C@H]3N(CCCCCCO)C(=O)[C@@H]4[C@@H]12` (stereo partly specified) the figure was -0.184. For `COCCOC(=O)N1C(=O)[C@@]2(c3cc(C#Cc4ccc(OC)cc4)ccc31)[C@H](C(=O)N1CCN(c3ncccn3)CC1)[C@H]1C(=O)O[C@H](c3ccccc3)[C@H](c3ccccc3)N1[C@@H]2c1ccccc1OCCO`, the composite z-score came out at 1.45. On to `O=C1C2C=CC(C(O)c3cc(C(F)(F)F)cc(C(F)(F)F)c3)N(Nc3ccc([N+](=O)[O-])cc3)C2C(=O)N1c1ccccc1` (stereo unspecified), for which the composite z-score was 1.54. With `CCOC(=O)C[C@H]1[C@H](OC(=O)Cc2ccc3c(c2)OCO3)[C@@H](NC(=O)Cc2ccc(OC)cc2)c2cc(OCCCO)ccc2N1C(=O)c1ccccc1` the figure was 1.26. As for `O=C1NCC(=O)N2[C@@H]1C[C@@H](C(=O)O)[C@H]2c1ccc(O)cc1`, the figure is 1.56; as for `C=C(COC)/C(=C/C[C@@H](OC(=O)c1ccncc1)c1cccc(OCCO)c1)c1cnc2ccccc2c1`, 1.55; as for `CCOC(=O)C[C@H]1[C@H](OC(=O)c2ccccc2-c2ccccc2)[C@@H](NC(=O)c2ccc3ccccc3n2)c2cc(OCCCO)ccc2N1C(=O)c1ccc2ccccc2n1`, 0.215. `[N-]=[N+]=NCc1ccccc1C[C@]1(C(=O)NCC(O)CO)N=C(c2ccc(OCCCO)cc2)O[C@H]1c1ccccc1CN=[N+]=[N-]` (stereo partly specified) had a composite z-score of 1.56. As for `C[n+]1ccc(CCCO)cc1`, the figure is 0.618; as for `CCCC[C@@H]1C[C@H]1[C@@H](NC(=O)c1ccccc1)c1ccc(Cl)cc1`, -1.36; as for `C=C(CCCC)/C(=C/C[C@@H](OC(C)=O)c1ccc(CO)o1)c1cc(C(=O)OC)ccc1OC`, 1.57.

For the compound `CC(C)OC(=O)CC(=O)CC(O)c1cccc(C#N)c1` (stereo unspecified), the composite z-score was 0.864. As for `COC(=O)[C@@]1(Cc2ccccc2)[C@H]2c3cc(C(=O)N4CCCC4)[nH]c3C[C@H]2CN1C(=O)c1ccccc1`, the figure is -1.74; as for `COc1c(C)cc(-c2cc3c(c(-c4ccccc4)n2)[Si](C(C)C)(C(C)C)OC3)cc1C`, -0.267; as for `C=CC[C@@]1(C(=O)N2CCCCC2)N=C(c2ccc(OCCCO)cc2)O[C@@H]1c1ccccc1`, 1.56. On to `CN(C)CCCNC(=O)[C@@H]1c2ccccc2C(=O)N(Cc2ccc(OC(F)(F)F)cc2)[C@H]1c1ccc(CO)cc1`, for which the composite z-score came to 1.54.

The record behind these values is PubChem BioAssay.
